Drawing on PubChem BioAssay AID1456 (Vanderbilt High Throughput Screening Facility, 2008), this text covers B-score of Tl+ flux slope (higher = more flux/activation; lower = inhibition) for 64 compounds.

Structures are written as SMILES. In all, about 190,000 compounds went through this assay and about 4,100 (2.2%) were called active. This is one part of a sample in which actives are shown more often than they occur. Unmarked numbers belong to inactive results.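 Rule for the calls: active = thallium flux slope and its plate-corrected score both differing from the plate sample mean at a set confidence after two filtering rounds, in either direction; inactive = the rest.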

Chain of Solute carrier family 12 member 5 (Homo sapiens) (Q9H2X9 whole entry, looked up): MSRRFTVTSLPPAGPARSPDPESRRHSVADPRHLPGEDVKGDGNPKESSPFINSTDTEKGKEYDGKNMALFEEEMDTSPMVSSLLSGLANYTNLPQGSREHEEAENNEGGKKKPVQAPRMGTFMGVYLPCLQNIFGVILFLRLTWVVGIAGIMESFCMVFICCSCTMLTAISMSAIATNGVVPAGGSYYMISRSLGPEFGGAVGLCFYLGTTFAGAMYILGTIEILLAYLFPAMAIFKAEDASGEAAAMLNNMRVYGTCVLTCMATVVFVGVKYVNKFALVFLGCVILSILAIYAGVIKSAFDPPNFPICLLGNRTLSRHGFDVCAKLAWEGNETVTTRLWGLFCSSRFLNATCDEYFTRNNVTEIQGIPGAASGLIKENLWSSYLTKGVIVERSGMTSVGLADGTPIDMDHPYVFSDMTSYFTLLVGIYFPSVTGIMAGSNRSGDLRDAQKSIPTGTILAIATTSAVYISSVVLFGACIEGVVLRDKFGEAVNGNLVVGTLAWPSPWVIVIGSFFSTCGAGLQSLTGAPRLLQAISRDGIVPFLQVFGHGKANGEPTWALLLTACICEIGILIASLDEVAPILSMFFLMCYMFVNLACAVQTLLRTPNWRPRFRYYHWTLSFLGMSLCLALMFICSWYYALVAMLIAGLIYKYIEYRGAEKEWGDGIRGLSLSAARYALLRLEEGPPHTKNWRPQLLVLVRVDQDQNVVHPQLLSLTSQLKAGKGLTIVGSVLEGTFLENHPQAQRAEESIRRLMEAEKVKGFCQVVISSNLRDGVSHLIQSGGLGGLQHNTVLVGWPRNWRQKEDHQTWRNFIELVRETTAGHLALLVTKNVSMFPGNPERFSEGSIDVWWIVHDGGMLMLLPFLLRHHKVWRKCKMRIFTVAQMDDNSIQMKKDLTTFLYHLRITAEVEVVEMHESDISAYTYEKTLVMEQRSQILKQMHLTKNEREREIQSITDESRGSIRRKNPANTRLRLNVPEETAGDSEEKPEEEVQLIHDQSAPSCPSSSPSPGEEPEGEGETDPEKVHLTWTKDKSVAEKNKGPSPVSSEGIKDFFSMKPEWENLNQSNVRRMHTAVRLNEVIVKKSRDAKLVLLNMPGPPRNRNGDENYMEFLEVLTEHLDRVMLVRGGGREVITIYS

This assay addresses Solute carrier family 12 member 5 (Homo sapiens) (UniProt Q9H2X9). Briefly: modulation of human KCC2 ion transport – cell-based, HEK293 KCC2, FluoZin-2 fluorescence, MLSMR, primary screen (AID 1456).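 Note: slope of fluorescence scaled to starting intensity during 10 to 20 s after thallium.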 The following applies: KCC2 cells, thallium flux FluoZin-2 fluorescence; at 10 µM.
Take `Cc1cccc(N(C)C(=O)c2cc3c(=O)[nH]c4ccc(C)cc4c3s2)c1`: the B-score of Tl+ flux slope (higher = more flux/activation; lower = inhibition) is 0.185.

On to `Cc1cccc(-n2c(SCC(N)=O)nc3c(c2=O)C2(CCCCC2)Cc2ccccc2-3)c1`, for which the B-score of Tl+ flux slope (higher = more flux/activation; lower = inhibition) is 4.92 (active).

As to `O=C1Cc2ccccc2Sc2ccc(Cl)cc21`, the B-score of Tl+ flux slope (higher = more flux/activation; lower = inhibition) is 0.587.

Take `CCOCC(=O)Nc1ncc(S(=O)(=O)c2ccc([N+](=O)[O-])cc2)s1`: the B-score of Tl+ flux slope (higher = more flux/activation; lower = inhibition) is -0.205.

As for `NC(=S)Nc1c(Cl)cccc1Cl`, the B-score of Tl+ flux slope (higher = more flux/activation; lower = inhibition) was 0.0214.

For `O=C(Nc1nc2c(F)cc(F)cc2s1)C1COc2ccccc2O1` (centres undefined), the B-score of Tl+ flux slope (higher = more flux/activation; lower = inhibition) was 67.4 (active).

For the compound `CC(C)Cc1nc(Cl)c(C#N)c2c1CCC2`, the B-score of Tl+ flux slope (higher = more flux/activation; lower = inhibition) is -0.778.

`COc1ccc(NC(=O)C2=NNC(=O)CC2)cc1S(=O)(=O)N1CCCCC1`: the B-score of Tl+ flux slope (higher = more flux/activation; lower = inhibition) is 1.01.

`CCOc1ccc(-c2n[nH]c(=S)n2/N=C/c2cc3c(cc2[N+](=O)[O-])OCO3)cc1`: the B-score of Tl+ flux slope (higher = more flux/activation; lower = inhibition) is 0.939.

Take `O=C(Nc1ccncc1)c1ccccc1[N+](=O)[O-]`: the B-score of Tl+ flux slope (higher = more flux/activation; lower = inhibition) was 1.37.

`CN(C(=O)CCn1c(=S)oc2ccccc21)C1CCCCC1`: the B-score of Tl+ flux slope (higher = more flux/activation; lower = inhibition) was 0.00441.

For the compound `CCN(CC)CCCSc1nc2ccccc2s1`, the B-score of Tl+ flux slope (higher = more flux/activation; lower = inhibition) is -0.568.

Take `COC(=O)c1sccc1NC(=O)COc1ccc(Cl)cc1`: the B-score of Tl+ flux slope (higher = more flux/activation; lower = inhibition) was 0.143.

`Cc1coc2cc3oc(=O)c(CCC(=O)O)c(C)c3cc12`: the B-score of Tl+ flux slope (higher = more flux/activation; lower = inhibition) is -0.564.

Regarding `CCCCC(CC)CNC(=O)C(=O)C1C(=O)Nc2ccccc21` (centres undefined), the B-score of Tl+ flux slope (higher = more flux/activation; lower = inhibition) is 8.5 (active).

With `Oc1ccc(N=Nc2nccs2)c(O)c1`, the B-score of Tl+ flux slope (higher = more flux/activation; lower = inhibition) is 0.824.

As to `O=C(CCSc1ccccc1)N1CCN(c2ccccc2F)CC1`, the B-score of Tl+ flux slope (higher = more flux/activation; lower = inhibition) is -1.46.

Turning to `Nc1scc[n+]1Cc1cccc2cccnc12`, the B-score of Tl+ flux slope (higher = more flux/activation; lower = inhibition) was -0.326.

For the compound `O=C(Nc1ccc(-c2nnc(-c3ccccc3)o2)cc1)c1ccc(Br)o1`, the B-score of Tl+ flux slope (higher = more flux/activation; lower = inhibition) was 1.83.

In the case of `N#Cc1c(-c2cccs2)nc(SCC(=O)c2ccc(Br)cc2)[nH]c1=O`, the B-score of Tl+ flux slope (higher = more flux/activation; lower = inhibition) is -4.31.

For the compound `CCOC(=O)c1c(NC(=S)NC)sc2c1CCCC2`, the B-score of Tl+ flux slope (higher = more flux/activation; lower = inhibition) was 118 (active).

Regarding `CCn1c(CN2C(=O)CSc3ccccc32)n[nH]c1=S`, the B-score of Tl+ flux slope (higher = more flux/activation; lower = inhibition) was 0.96.

`COCCNC(=S)N1CCN(C)CC1`: the B-score of Tl+ flux slope (higher = more flux/activation; lower = inhibition) was 1.24.

On to `Cc1csc(=Nc2ccccc2)n1CCO`, for which the B-score of Tl+ flux slope (higher = more flux/activation; lower = inhibition) was 0.00145.

For `CCOC(=O)c1cn[nH]c1NC(=S)Nc1ccccc1`, the B-score of Tl+ flux slope (higher = more flux/activation; lower = inhibition) is 0.559.

In the case of `O=C(CCl)Nc1cccc(CP(=O)(c2ccccc2)c2ccccc2)c1`, the B-score of Tl+ flux slope (higher = more flux/activation; lower = inhibition) was -0.0445.

`COc1ccc(NC(=O)CCN2C(=O)/C(=C/c3ccc4c(c3)OCO4)SC2=S)cc1`: the B-score of Tl+ flux slope (higher = more flux/activation; lower = inhibition) is -1.33.

Turning to `Nc1nc(Sc2ncccc2[N+](=O)[O-])n[nH]1`, the B-score of Tl+ flux slope (higher = more flux/activation; lower = inhibition) is -0.977.

As to `COc1ccc(/C=N/NS(=O)(=O)c2ccc(NC(C)=O)cc2)cc1`, the B-score of Tl+ flux slope (higher = more flux/activation; lower = inhibition) is 0.538.

On to `CN1CCN(c2ccc(CNS(=O)(=O)c3cccc(F)c3)cc2)CC1`, for which the B-score of Tl+ flux slope (higher = more flux/activation; lower = inhibition) is -0.58.

As for `COc1ccc(CNC(=O)C(Cc2ccccc2)n2cccc2)cc1` (centres undefined), the B-score of Tl+ flux slope (higher = more flux/activation; lower = inhibition) was -2.15.

Take `Cc1onc(-c2ccccc2)c1C(=O)N=C(N)c1ccc(Cl)cc1`: the B-score of Tl+ flux slope (higher = more flux/activation; lower = inhibition) was 1.42.

As for `Clc1ccc(C[n+]2cc(-c3ccccc3)n3c2CCC3)cc1`, the B-score of Tl+ flux slope (higher = more flux/activation; lower = inhibition) is 0.476.

Regarding `O=C(CSc1nc2ccccc2o1)N/N=C/c1ccccc1C(=O)O`, the B-score of Tl+ flux slope (higher = more flux/activation; lower = inhibition) is 0.867.

Turning to `CCOCCn1c(-c2ccccc2)nc2ccccc21`, the B-score of Tl+ flux slope (higher = more flux/activation; lower = inhibition) was 0.025.

With `O=C(COC(=O)CNC(=O)c1ccco1)Nc1ccc(F)cc1`, the B-score of Tl+ flux slope (higher = more flux/activation; lower = inhibition) is 0.652.

On to `c1ccc(-c2nnc(SCc3nc4ccccc4[nH]3)o2)cc1`, for which the B-score of Tl+ flux slope (higher = more flux/activation; lower = inhibition) is -1.33.

With `CC(C)N1C(=O)C2C(C(=O)NC3CCCCC3)C3C=CC2(O3)C1C(=O)NC1CCCC1` (centres undefined), the B-score of Tl+ flux slope (higher = more flux/activation; lower = inhibition) was -0.424.

As for `COc1cccc(N2C(=O)CC(N3CCc4ccccc4C3)C2=O)c1` (centres undefined), the B-score of Tl+ flux slope (higher = more flux/activation; lower = inhibition) is 0.0221.

For `CN1CCC(=NNC(=O)CN(c2cccc(Cl)c2)S(C)(=O)=O)CC1`, the B-score of Tl+ flux slope (higher = more flux/activation; lower = inhibition) is 0.643.

`COc1ccc(N2CCC(CNC(=S)Nc3c(C)cccc3C)C2)cc1` (centres undefined): the B-score of Tl+ flux slope (higher = more flux/activation; lower = inhibition) was -0.00939.

Regarding `CC(=O)Nc1ccc(OCC(=O)NCc2ccc(C)cc2)cc1`, the B-score of Tl+ flux slope (higher = more flux/activation; lower = inhibition) is -0.00613.

As for `COc1cc(C=O)ccc1Oc1nnnn1-c1ccccc1`, the B-score of Tl+ flux slope (higher = more flux/activation; lower = inhibition) is -0.736.

Consider `O=C(c1ccc(OC2CCN(C(=O)c3cccnc3)CC2)cc1)N1CCCCCC1`, for which the B-score of Tl+ flux slope (higher = more flux/activation; lower = inhibition) is 0.182.

Consider `O=C(Nc1ccc2oc(-c3ccccc3F)nc2c1)c1ccco1`, for which the B-score of Tl+ flux slope (higher = more flux/activation; lower = inhibition) was -4.45 (active).

Turning to `Cc1nnsc1C(=O)NCc1c(F)cccc1Cl`, the B-score of Tl+ flux slope (higher = more flux/activation; lower = inhibition) is 0.221.

Turning to `Cc1ccc(C)c(NC(=S)NNC(=O)c2csc(C)c2)c1`, the B-score of Tl+ flux slope (higher = more flux/activation; lower = inhibition) was 6.59 (active).

For the compound `Cc1ccc(S(=O)(=O)N2CCN(C(=O)COC(=O)c3c(C)noc3C)CC2)c(C)c1`, the B-score of Tl+ flux slope (higher = more flux/activation; lower = inhibition) is 0.177.

Turning to `Cc1ccc(OCc2nc(C#N)c(N3CCCC3)o2)cc1`, the B-score of Tl+ flux slope (higher = more flux/activation; lower = inhibition) was -0.743.

As for `C/C(=N\NC(=O)c1cccnc1)c1ccc(-n2ccnc2)cc1`, the B-score of Tl+ flux slope (higher = more flux/activation; lower = inhibition) was 0.898.

`O=C(CSc1nc2ccccc2s1)Nc1ccc(C(=O)O)cc1`: the B-score of Tl+ flux slope (higher = more flux/activation; lower = inhibition) was 0.381.

As to `N#Cc1c(-c2ccc(Cl)cc2)c2c([nH]c1=S)CCCC2`, the B-score of Tl+ flux slope (higher = more flux/activation; lower = inhibition) is 13.8 (active).

Take `C[C@@H](C(=O)Nc1ccc2ccccc2c1)[C@@H]1C[C@@]1(C)[C@@H](NC(=O)c1cccnc1)c1ccccc1`: the B-score of Tl+ flux slope (higher = more flux/activation; lower = inhibition) is -2.53 (active).

Take `CCc1ccc(Nc2nnc(SCC(=O)c3ccc4c(c3)NC(=O)CO4)s2)cc1`: the B-score of Tl+ flux slope (higher = more flux/activation; lower = inhibition) was -5.32 (active).

As for `COc1ccc(-n2c(C)nc3c(cnn3-c3ccccc3)c2=O)cc1`, the B-score of Tl+ flux slope (higher = more flux/activation; lower = inhibition) was -0.335.

For `CCOC(=O)C1=C(NC(=S)NC(=O)c2ccccc2)c2ccccc2CC1(C)C`, the B-score of Tl+ flux slope (higher = more flux/activation; lower = inhibition) was 3.94 (active).

Consider `OC(c1ccccc1)C(CN1CCOCC1)c1ccccc1` (centres undefined), for which the B-score of Tl+ flux slope (higher = more flux/activation; lower = inhibition) is 0.0146.

With `O=C(O)CCN(Cc1ccccc1)S(=O)(=O)c1c(Cl)cccc1Cl`, the B-score of Tl+ flux slope (higher = more flux/activation; lower = inhibition) was -6.63 (active).

Consider `O=C(NCc1cccs1)C1CCN(S(=O)(=O)c2ccc(Cl)cc2)CC1`, for which the B-score of Tl+ flux slope (higher = more flux/activation; lower = inhibition) is -0.17.

As for `Cc1cc(=O)[nH]c(SCC(=O)Nc2ccc(Br)cc2)n1`, the B-score of Tl+ flux slope (higher = more flux/activation; lower = inhibition) was 1.17.

In the case of `CC(=O)NNc1cc(=O)c2c(=O)n(C)c(=O)n(C)c2[nH]1`, the B-score of Tl+ flux slope (higher = more flux/activation; lower = inhibition) was 6.19 (active).

Turning to `CCOC(=O)C1CCCN(C(=O)/C=C/c2ccc(OC)cc2)C1` (centres undefined), the B-score of Tl+ flux slope (higher = more flux/activation; lower = inhibition) was -0.769.

As to `CC(O)c1nc2c(c(=O)n(C)c(=O)n2C)n1C` (centres undefined), the B-score of Tl+ flux slope (higher = more flux/activation; lower = inhibition) is 0.852.

As for `Cn1cccc1C(C#N)c1ccccc1C#N` (centres undefined), the B-score of Tl+ flux slope (higher = more flux/activation; lower = inhibition) was 1.43.
